We go through seven molecules from PubChem BioAssay (NCATS).

Values without a mark were called inactive. Results filed as inconclusive are left out. Calls of active or inactive are those of the source. Unless noted, calls follow the shape of the dose curve; as a rule, active = well fitted curve in either direction with a large enough effect (not every such curve was filed as active); inconclusive = small, poorly fitted or top-dose-only effect, or another doubt; inactive = flat fitted curve, though single readings scatter.

In assay [1] the target is Lysosomal acid glucosylceramidase (Homo sapiens) (UniProt P04062). Briefly: Glucocerebrosidase-p2 (AID 348; in the data active = potency below about 10 µM; also: potency is read from the fitted curve at half-maximal effect). As to conditions: purified GBA, blue fluorogenic substrate, 40 min. The procedure, abridged:
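Normal human glucocerebrosidase (0.2 nM) with blue fluorogenic substrate (80 uM final) in citrate/phosphate pH 5.9 with 10mM sodium taurocholate, 0.01% tween-20; 40 min RT, NaOH/glycine stop; fluorescence Ex 365/Em 440; AC50 from a titration from 0.6 nM upwards.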

Assay [2] can be described thus: AP1 Signaling Pathway (AID 357). Also: % is scaled to controls: 0 for no effect and ±100 for the full control effect. As to conditions: ME-180 AP-1-bla reporter, EGF-induced, beta-lactamase ratio, 5 h; at 7.69 µM (top of the series) unless noted. The essentials: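 Cells are seeded overnight, exposed to compound titrations and an EC50 level of EGF for 5 hours at 37 °C, then loaded with CCF4 dye for 2.5 hours. Beta-lactamase activity under the AP-1 element is read as a blue/green ratio.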

Assay [3] concerns the target Cytochrome P450 1A2 (Homo sapiens) (UniProt P05177). The experiment in a line: p450-cyp1a2 (AID 410; calls by dose curve; also: potency is read from the fitted curve at half-maximal effect;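 as to activity change, negative = inhibition: -100% = full effect of reference inhibitor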). As to conditions: recombinant CYP1A2, luciferin-ME demethylation, luminescence; series mostly up to 57 µM. The essentials: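 Luminescent demethylation readout: Luciferin-ME (100uM, equal to Km) turned over by 20nM CYP1A2 for 60 min at room temperature after NADPH regeneration addition, following 10 min compound preincubation. Normalization used 57 uM furafylline as full inhibition.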

The nature of assay [4]: NFAT Signaling Pathway (AID 444).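 Also: carbachol stimulus at about its EC50 of 1 µM final; % is scaled to controls: 0 for no effect and ±100 for the full control effect.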 As to conditions: Jurkat NFAT-bla M1, carbachol, beta-lactamase ratio, 5 h; at 7.69 µM (top of the series) unless noted. The procedure, abridged: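 Jurkat cells carrying an NFAT-driven β-lactamase reporter and co-transfected muscarinic M1 receptor were treated with compound plus carbachol (1 uM final, an EC50 level) for 5 h at 37 °C. CCF4 loading followed for 1 h at RT; 460/530 nm ratio gave %activity.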

A short description of assay [5]: Stat Signaling Pathway (AID 446).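 Also: ME-180 cervical cancer cells given 40 pM IL-6 alongside compound; SIE-controlled beta-lactamase reporter measured as 460/530 nm FRET emission ratio; % is scaled to controls: 0 for no effect and ±100 for the full control effect.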 As to conditions: ME-180 (cervical carcinoma) SIE beta-lactamase reporter, IL-6 stimulated, 5 h; at 7.69 µM (top of the series) unless noted. The essentials:
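Emission at 460 and 530 nm (excitation 405 nm) reports SIE-controlled beta-lactamase in ME-180 cells. Cells received compound with 40 pM IL-6 for 5 hrs at 37 C; data scaled between 300 pM IL-6 and 125 nM JAK-inhibitor controls.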

Assay [6] has as its target Glucocorticoid receptor (Homo sapiens) (UniProt P04150). The experiment in a line: GR-EFC Redistribution (AID 451; calls by dose curve; also: potency is read from the fitted curve at half-maximal effect). As to conditions: CHO-K1 GR-EFC translocation, beta-gal luminescence, 2 h. The procedure, abridged:
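CHO-K1 cells stably expressing nuclear-localized β-gal enzyme acceptor and GR fused C-terminally to the enzyme donor fragment; ligand-driven nuclear translocation restores β-gal by complementation. Compounds titrated up to 46 uM final, 2 h at 37 °C; luminescence read.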

Assay [7] addresses Mitogen-activated protein kinase 10 (Mus musculus) (UniProt Q61831). The experiment in a line: JNK3 AlphaScreen Assay (AID 530).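 Also: kinase came from lysate of stimulated human HepG2 cells; % is scaled to controls: 0 for no effect and ±100 for the full control effect.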 As to conditions: JNK3 lysate, c-Jun phosphorylation; series mostly up to 57.1 µM. The essentials: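 Phosphorylation of biotinylated GST-cJun(1-79) at Ser73 is measured by AlphaScreen proximity luminescence. Enzyme is JNK3 in HepG2 lysates activated with interleukin-1beta and tumor necrosis factor alpha; ATP is 10 uM final.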
On the technique in general: In Alpha technology, singlet oxygen from a donor bead excites a nearby acceptor bead.

For assay [8], the target named is Cytochrome P450 3A4 (Homo sapiens) (UniProt P08684). Briefly: qHTS Assay for Activators of Cytochrome P450 3A4 (AID 885; active = well fitted curve in the direction sought with a large enough effect; an effect the other way counts as inactive or inconclusive; also: nearly all actives have a fitted effect of over 65% in size). As to conditions: recombinant CYP3A4, Luciferin-PPXE luminescence, 60 min; series mostly up to 57.1 µM. The essentials: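 Activators are scored by enhanced luminescence from CYP3A4 conversion of luciferin-PPXE (25uM, equal to KM) to luciferin, after 60 min at RT with an NADPH-regenerating system.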
Chain of Cytochrome P450 3A4 (Homo sapiens) (P08684 whole entry, looked up): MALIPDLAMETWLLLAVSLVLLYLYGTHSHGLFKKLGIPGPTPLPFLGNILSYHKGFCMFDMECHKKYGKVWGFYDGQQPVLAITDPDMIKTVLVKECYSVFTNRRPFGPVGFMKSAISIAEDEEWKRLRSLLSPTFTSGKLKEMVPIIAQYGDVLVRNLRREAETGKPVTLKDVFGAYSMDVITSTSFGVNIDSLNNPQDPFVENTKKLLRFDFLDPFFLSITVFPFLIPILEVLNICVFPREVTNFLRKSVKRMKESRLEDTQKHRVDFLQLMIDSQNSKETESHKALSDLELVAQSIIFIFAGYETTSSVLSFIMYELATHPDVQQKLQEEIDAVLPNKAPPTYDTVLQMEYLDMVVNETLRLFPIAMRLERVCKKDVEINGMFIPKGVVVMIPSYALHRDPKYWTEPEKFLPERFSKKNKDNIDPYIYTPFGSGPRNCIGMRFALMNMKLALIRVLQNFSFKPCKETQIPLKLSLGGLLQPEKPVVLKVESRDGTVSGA
In general terms: Quantitative high-throughput screening tests each substance at several concentrations.

Assay [9] has as its target Cytochrome P450 2C19 (Homo sapiens) (UniProt P33261). Briefly: qHTS Assay for Inhibitors and Substrates of Cytochrome P450 2C19 (AID 899; active = well fitted curve in the direction sought with a large enough effect; an effect the other way counts as inactive or inconclusive; also: nearly all actives have a fitted effect of over 60% in size; also: potency is read from the fitted curve at half-maximal effect). As to conditions: recombinant CYP2C19, luciferin-H EGE luminescence; series mostly up to 57.1 µM. The essentials: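 NADPH-dependent conversion of Luciferin-H EGE (10uM, at KM) by 5nM enzyme in 50mM KPO4, 60 min at 37C following 10 min compound preincubation. Stopped with luciferin detection buffer; luminescence read after 20 min.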

Assay [10] in a line: Primary qHTS for small molecule stabilizers of the endoplasmic reticulum resident proteome: Secreted ER Calcium Modulated Protein (SERCaMP) assay (AID 1508630; active = well fitted curve in the direction sought with a large enough effect; an effect the other way counts as inactive or inconclusive; also: % is scaled to controls: 0 for no effect and ±100 for the full control effect). As to conditions: SH-SY5Y GLuc-SERCaMP (Gaussia luciferase released on ER calcium loss) secretion, thapsigargin, luminescence; series mostly up to 38.4 µM. The essentials: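 The SH-SY5Y reporter protocol was run at 3 concentrations up to 38.3 uM (primary) or 11 concentrations (follow-up): 16 h compound, 100 nM thapsigargin for 4 h, then extracellular luciferase luminescence.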

Assay [11] has as its target 3',5'-cyclic-AMP phosphodiesterase 4B (Homo sapiens) (UniProt Q07343). The experiment in a line: qHTS Assay for Inhibitors of PDE-IV (AID 607; active = well fitted activation curve with a large enough effect in the main read-out, with a control signal flat, not every such curve was filed as active; also: % of control where 0% means no effect). As to conditions: HEK293 ACTOne CNG channel cells, membrane potential fluorescence; series mostly up to 22.9 µM. The procedure, abridged: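 The readout is membrane depolarisation from a cAMP-sensing CNG channel, detected with a potential dye at ex 535/em 590. Cells were HEK293-derived (endogenous PDE-IV) at 1000 cells/well, titrated up to 22.9 uM final.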

In assay [12] the target is Glucocorticoid receptor (Homo sapiens) (UniProt P04150). Briefly: GR-GFP Redistribution (AID 450;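 active = compounds whose dose series gives a full or clear partial fitted curve of increased nuclear translocation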; also: potency is read from the fitted curve at half-maximal effect). As to conditions: U2OS GR-GFP nuclear translocation, laser cytometry, 2 h.
Chain of Glucocorticoid receptor (Homo sapiens) (P04150 whole entry, looked up, the tested form may be a part): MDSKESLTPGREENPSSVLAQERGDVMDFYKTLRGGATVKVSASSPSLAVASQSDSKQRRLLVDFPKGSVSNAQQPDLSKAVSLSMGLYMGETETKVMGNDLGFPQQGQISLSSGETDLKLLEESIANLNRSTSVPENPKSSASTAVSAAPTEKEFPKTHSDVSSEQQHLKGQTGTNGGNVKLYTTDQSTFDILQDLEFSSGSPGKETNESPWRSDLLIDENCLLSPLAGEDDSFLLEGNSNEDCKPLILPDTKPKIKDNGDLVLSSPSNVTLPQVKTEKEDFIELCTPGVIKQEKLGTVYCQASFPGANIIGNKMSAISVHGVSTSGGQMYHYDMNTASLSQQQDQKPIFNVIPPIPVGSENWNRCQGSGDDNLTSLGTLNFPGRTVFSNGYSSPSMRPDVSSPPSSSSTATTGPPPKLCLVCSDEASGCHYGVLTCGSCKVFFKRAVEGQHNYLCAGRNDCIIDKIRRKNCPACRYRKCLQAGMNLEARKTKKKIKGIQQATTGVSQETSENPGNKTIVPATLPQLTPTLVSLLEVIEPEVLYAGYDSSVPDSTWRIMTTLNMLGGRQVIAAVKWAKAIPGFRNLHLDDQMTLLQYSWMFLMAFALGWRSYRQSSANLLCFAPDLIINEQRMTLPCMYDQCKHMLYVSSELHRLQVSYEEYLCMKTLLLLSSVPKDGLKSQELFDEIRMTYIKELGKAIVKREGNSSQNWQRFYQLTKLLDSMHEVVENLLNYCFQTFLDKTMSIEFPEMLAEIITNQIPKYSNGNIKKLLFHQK
Assay [13] in a line: Confirmation and Secondary Assay for Modulators of Hemoglobin Beta Chain Splicing at IVS2 654 locus (AID 910; active = well fitted curve in the direction sought with a large enough effect; an effect the other way counts as inactive or inconclusive;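 also: per-well total GFP intensity by laser scanning cytometry after 2-day treatment; % of control where 0% means no effect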). As to conditions: HeLa EGFP-654 splicing reporter, GFP fluorescence, 48 h; series mostly up to 38.3 µM. The essentials:
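HeLa cells stably carrying EGFP interrupted by mutant beta-globin IVS2-654 intron (CMV-driven) were treated with compound for 2 days at 37C; corrected splicing was scored as total peak GFP intensity per well (488 nm excitation, 500-520 nm emission).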

The nature of assay [14]: Confirmation and Secondary Assay for Modulators of Hemoglobin Beta Chain Splicing at IVS2 705 locus (AID 930; active = well fitted curve in the direction sought with a large enough effect; an effect the other way counts as inactive or inconclusive;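 also: HeLa cells stably expressing the EGFP-705 splicing reporter; GFP fluorescence per well restored by corrected splicing of the IVS2-705 intron in EGFP; % of control where 0% means no effect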). As to conditions: HeLa EGFP-705 splicing reporter, GFP fluorescence, 48 h; series mostly up to 38.3 µM. The procedure, abridged:
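First, HeLa EGFP-705 cells are seeded at 500/well in Optimem with 2% FCS and left overnight. Next, compound or DMSO is added for 2 days. Finally wells are laser-scanned and total peak GFP intensity scored.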

The target of assay [15] is Ubiquitin carboxyl-terminal hydrolase 1 (Homo sapiens) (UniProt O94782). The experiment in a line: Inhibitors of USP1/UAF1: Pilot qHTS (AID 504865; active = well fitted curve in the direction sought with a large enough effect; an effect the other way counts as inactive or inconclusive;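 also: rhodamine fluorescence freed from ubiquitin-rhodamine substrate followed over time; top concentration of the series differs between compounds; % is scaled to controls: 0 for no effect and ±100 for the full control effect; nearly all actives have a fitted effect of over 35% in size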). As to conditions: purified USP1/UAF1, Ub-rhodamine cleavage fluorescence; series mostly up to 54.9 µM. The procedure, abridged: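 USP1/UAF1 complex at 1 nM preincubated 15 min at room temperature with compound, then Ub-Rho substrate added at 150 nM final. Fluorescence (480/540 nm) read kinetically in 50 mM HEPES pH 7.8, 0.5 mM EDTA, 1 mM TCEP, 0.1 mg/ml BSA, 0.01% Tween-20.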
Chain of Ubiquitin carboxyl-terminal hydrolase 1 (Homo sapiens) (O94782 whole entry, looked up): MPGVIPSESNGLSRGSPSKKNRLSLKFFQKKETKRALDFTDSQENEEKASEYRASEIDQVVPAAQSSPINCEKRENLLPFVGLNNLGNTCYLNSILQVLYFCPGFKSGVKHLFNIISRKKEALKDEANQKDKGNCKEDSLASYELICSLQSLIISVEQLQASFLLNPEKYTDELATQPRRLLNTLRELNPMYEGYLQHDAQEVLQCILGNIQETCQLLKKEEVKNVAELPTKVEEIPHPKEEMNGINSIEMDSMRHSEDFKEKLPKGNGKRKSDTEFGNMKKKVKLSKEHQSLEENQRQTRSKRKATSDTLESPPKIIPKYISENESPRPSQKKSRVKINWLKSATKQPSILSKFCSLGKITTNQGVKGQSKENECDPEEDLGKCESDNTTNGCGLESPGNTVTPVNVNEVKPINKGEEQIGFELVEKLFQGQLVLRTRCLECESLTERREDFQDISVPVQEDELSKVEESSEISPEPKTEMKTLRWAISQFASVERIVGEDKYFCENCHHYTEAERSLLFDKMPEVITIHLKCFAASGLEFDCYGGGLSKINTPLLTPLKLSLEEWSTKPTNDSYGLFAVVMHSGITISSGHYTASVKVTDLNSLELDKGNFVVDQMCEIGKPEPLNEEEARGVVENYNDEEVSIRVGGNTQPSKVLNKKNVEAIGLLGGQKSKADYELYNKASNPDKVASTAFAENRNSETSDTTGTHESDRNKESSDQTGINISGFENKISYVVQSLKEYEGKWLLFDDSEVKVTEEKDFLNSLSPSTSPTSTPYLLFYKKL

Assay [16] has as its target Cytochrome P450 3A4 (Homo sapiens) (UniProt P08684). The experiment in a line: qHTS Assay for Inhibitors and Substrates of Cytochrome P450 3A4 (AID 884; active = well fitted curve in the direction sought with a large enough effect; an effect the other way counts as inactive or inconclusive; also: potency is read from the fitted curve at half-maximal effect; nearly all actives have a fitted effect of over 50% in size). As to conditions: recombinant CYP3A4, Luciferin-PPXE luminescence; series mostly up to 57.1 µM. The essentials:
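Luminescent readout of luciferin produced by CYP3A4 (20 nM) dealkylation of Luciferin-PPXE, 25 uM (its KM). NADPH-driven reaction ran 60 min at RT after 10 min compound preincubation; data scaled to 57 uM ketoconazole as 100% inhibition.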

Assay [17] addresses Cytochrome P450 2D6 (Homo sapiens) (UniProt P10635). The experiment in a line: qHTS Assay for Inhibitors and Substrates of Cytochrome P450 2D6 (AID 891; active = well fitted curve in the direction sought with a large enough effect; an effect the other way counts as inactive or inconclusive; also: nearly all actives have a fitted effect of over 60% in size; also: potency is read from the fitted curve at half-maximal effect). As to conditions: recombinant CYP2D6, luciferin-ME EGE luminescence; series mostly up to 57.1 µM. The essentials:
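Luminescent read-out of luciferin formed by 5 nM human CYP2D6 demethylating 30 uM Luciferin-ME EGE (Km level) over 60 min at room temperature after NADPH regeneration addition. Data normalized to full inhibition by 1.43 uM quinidine.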

Chain of Cytochrome P450 1A2 (Homo sapiens) (P05177 whole entry, looked up): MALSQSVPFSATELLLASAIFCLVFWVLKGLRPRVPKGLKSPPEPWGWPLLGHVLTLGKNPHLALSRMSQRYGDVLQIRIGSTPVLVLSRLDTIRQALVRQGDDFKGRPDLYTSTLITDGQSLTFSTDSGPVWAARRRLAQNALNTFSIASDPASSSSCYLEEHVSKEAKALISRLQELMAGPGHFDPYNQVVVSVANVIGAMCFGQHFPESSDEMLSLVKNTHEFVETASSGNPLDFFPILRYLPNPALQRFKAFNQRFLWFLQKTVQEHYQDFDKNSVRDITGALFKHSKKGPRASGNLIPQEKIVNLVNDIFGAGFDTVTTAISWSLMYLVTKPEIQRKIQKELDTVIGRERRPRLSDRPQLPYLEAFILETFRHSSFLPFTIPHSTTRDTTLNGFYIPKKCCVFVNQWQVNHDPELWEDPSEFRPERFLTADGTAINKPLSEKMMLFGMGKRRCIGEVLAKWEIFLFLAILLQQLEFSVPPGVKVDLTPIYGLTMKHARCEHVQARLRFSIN
Chain of 3',5'-cyclic-AMP phosphodiesterase 4B (Homo sapiens) (Q07343 whole entry, looked up): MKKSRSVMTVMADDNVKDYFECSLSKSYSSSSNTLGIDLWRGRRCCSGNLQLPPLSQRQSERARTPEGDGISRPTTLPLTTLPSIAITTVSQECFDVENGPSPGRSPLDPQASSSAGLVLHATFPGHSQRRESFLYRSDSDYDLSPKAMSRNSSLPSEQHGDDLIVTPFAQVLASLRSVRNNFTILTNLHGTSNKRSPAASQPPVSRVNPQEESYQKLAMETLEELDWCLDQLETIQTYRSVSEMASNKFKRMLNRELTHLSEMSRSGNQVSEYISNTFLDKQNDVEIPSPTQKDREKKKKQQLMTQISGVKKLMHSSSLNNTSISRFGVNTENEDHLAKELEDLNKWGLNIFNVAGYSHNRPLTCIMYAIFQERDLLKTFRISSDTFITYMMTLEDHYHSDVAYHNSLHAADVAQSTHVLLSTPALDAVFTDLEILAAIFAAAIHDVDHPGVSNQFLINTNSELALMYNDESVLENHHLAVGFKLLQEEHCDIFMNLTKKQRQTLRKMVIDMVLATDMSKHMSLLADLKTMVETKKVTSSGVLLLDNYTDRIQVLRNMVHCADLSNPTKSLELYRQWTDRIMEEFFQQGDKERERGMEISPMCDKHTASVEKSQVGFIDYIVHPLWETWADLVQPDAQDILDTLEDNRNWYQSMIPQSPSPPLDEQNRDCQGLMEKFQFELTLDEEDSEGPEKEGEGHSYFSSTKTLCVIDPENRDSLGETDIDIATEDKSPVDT
Chain of Lysosomal acid glucosylceramidase (Homo sapiens) (P04062 whole entry, looked up): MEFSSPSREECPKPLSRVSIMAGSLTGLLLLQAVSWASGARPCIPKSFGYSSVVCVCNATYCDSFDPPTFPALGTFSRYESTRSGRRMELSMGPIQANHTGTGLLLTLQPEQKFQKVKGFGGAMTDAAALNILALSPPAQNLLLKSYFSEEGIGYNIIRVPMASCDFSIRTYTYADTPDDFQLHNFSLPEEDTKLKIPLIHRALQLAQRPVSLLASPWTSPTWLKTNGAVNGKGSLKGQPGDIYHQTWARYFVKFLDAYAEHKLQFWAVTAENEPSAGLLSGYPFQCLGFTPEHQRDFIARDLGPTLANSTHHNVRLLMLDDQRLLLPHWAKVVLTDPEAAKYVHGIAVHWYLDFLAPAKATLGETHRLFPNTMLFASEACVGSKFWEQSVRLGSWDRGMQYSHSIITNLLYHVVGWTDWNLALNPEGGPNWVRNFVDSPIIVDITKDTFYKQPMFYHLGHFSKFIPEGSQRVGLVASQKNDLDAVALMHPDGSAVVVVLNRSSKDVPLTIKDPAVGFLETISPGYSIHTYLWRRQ
Chain of Cytochrome P450 2D6 (Homo sapiens) (P10635 whole entry, looked up): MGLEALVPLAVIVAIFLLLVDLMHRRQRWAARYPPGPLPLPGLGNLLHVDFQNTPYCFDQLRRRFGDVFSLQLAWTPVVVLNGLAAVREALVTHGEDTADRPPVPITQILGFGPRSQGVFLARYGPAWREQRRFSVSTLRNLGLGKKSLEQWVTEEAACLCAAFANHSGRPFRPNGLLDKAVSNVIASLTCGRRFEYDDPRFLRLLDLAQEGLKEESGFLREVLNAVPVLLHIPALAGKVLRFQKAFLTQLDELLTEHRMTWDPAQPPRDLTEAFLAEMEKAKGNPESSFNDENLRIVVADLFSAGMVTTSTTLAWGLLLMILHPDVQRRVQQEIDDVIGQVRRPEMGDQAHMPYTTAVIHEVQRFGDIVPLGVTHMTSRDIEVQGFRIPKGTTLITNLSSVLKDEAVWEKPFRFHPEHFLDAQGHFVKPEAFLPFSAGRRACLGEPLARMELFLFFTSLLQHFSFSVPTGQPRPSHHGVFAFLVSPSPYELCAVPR
Chain of Cytochrome P450 2C19 (Homo sapiens) (P33261 whole entry, looked up): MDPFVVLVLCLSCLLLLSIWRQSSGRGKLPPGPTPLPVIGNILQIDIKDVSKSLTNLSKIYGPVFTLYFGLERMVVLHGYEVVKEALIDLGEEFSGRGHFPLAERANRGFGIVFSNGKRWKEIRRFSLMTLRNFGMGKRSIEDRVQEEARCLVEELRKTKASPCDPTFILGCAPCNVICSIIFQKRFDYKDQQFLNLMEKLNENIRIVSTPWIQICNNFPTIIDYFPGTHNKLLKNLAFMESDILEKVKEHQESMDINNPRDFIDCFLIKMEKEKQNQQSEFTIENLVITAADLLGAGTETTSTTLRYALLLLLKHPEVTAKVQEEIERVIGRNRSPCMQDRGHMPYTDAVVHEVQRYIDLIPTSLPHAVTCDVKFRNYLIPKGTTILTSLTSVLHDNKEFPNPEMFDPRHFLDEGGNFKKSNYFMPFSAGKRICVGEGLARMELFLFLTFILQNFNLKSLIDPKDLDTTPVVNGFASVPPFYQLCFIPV

With `O=C(Oc1ccccc1)N1CCC[C@@]2(CCN(c3ccccn3)C2)C1`, the Potency in assay [1] was more than 11.4 µM; in assay [3] it was 7.94 µM (active); in assay [6], more than 46 µM; in assay [9] it was 5.01 µM (active). Moreover, the activity change, negative = inhibition in assay [2] was 7.28%; in [4], -24.6%. Further, the activity, negative = inhibition in assay [5] is 9.87%. For the same molecule, the Potency result in assay [7] and in [8] was “inactive” each time. In addition, the result in [10] was inactive.

Turning to `COc1ccc(NC(=O)N2CCC3(CC2)CCN(C(=O)c2ccncc2)CC3)cc1`, the Potency is more than 11.4 µM in assay [1], 25.1 µM (active) in assay [3] and more than 46 µM in assay [6]. Moreover, the activity change, negative = inhibition in [2] was -0.635%; in assay [4], 3.85%. In addition, the activity, negative = inhibition in [5] is 4.58%. Further, the Potency entry in assay [7], in [11] and in [8] was “inactive” in each case. Further, in assay [10], the outcome was inactive.

As to `Cc1cnc(CNc2nc(-c3ccc(C(=O)N(C)C)cc3)nc3ccccc23)cn1`, the Potency in assay [1] was more than 11.4 µM; in assay [3], 25.1 µM (active); in [12] it was more than 46 µM; in [6], more than 46 µM. For the same molecule, the activity change, negative = inhibition in [2] was -29.1%. In addition, in assay [5], the activity, negative = inhibition was -7.91%. The Potency result in assay [7], in [11], in [8], in assay [13] and in assay [15] was “inactive” in each case. For the same molecule, the molecule was called inactive in assay [14] and in assay [10].

On to `COc1ccc(CNc2ncncc2-c2ccc3c(c2)OCO3)c(OC)c1`, for which the Potency in assay [1] is more than 11.4 µM; in [3] it was 0.501 µM (active); in [12] it was more than 46 µM; in [6], more than 46 µM; in assay [16], 0.126 µM (active); in assay [17] it was 0.794 µM (active). Moreover, in [2], the activity change, negative = inhibition was 11.1%. Further, in assay [5], the activity, negative = inhibition was -6.57%. The Potency entry in [7], in [8], in assay [13] and in [15] was “inactive” each time. Also, the outcome in assay [10] was inactive.

Consider `Cn1cccc1C(=O)N1CCC2(CC1)CCN(c1cccc(-c3ccccc3)c1)CC2`, for which the Potency in assay [1] is more than 11.4 µM; in [3] it was 20 µM (active); in [6], more than 46 µM. The values for the activity change, negative = inhibition in [2] and in assay [4] were -12.9% and 16.5%, respectively. In assay [5], the activity, negative = inhibition is -8.63%. Also, the Potency result in assay [11] was “inactive”. In [10], the outcome was inactive.

Consider `COc1ccc(C(=O)N2CCC3(CCCN(c4ncccn4)C3)CC2)cc1`, for which the Potency was more than 11.4 µM in assay [1], 20 µM (active) in assay [3] and more than 46 µM in assay [6]. Besides, the activity change, negative = inhibition in assay [2] is 0.224%; in [4] it was 13.8%. Further, the activity, negative = inhibition in assay [5] was -4.23%. The Potency entry in assay [7], in assay [11] and in [8] was “inactive” in each case. In addition, in [10], the outcome was inactive.

`O=C(c1cc(C(F)(F)F)cc(C(F)(F)F)c1)N1CCC2(CC1)CN(c1ncccn1)C2`: the Potency in [1] was more than 11.4 µM; in assay [6] it was more than 46 µM. Besides, the results for the activity change, negative = inhibition in [2] and in assay [4] were -14.3% and 31%, respectively. Moreover, the Potency entry in [3], in assay [7], in assay [11], in [17] and in [9] was “inactive” each time. Further, in assay [5], the activity, negative = inhibition is 1.12%. Besides, the result in [10] was inactive.
